The results in this text go back to PubChem BioAssay AID1347051 (National Center for Advancing Translational Sciences (NCATS), 2019).

The structures appear in SMILES notation. The whole screen tested about 1,400 compounds, of which about 980 (70%) were called active. About 16% were inconclusive and are not listed. The call rests on the fitted dose curve. The set was probably picked from earlier hits. Not all results are given here.
On the % scale 0 is the no-effect control and ±100 the full control effect; potency means the concentration at half of the fitted maximal effect.

The assay in a line: Natriuretic polypeptide receptor (hNpr1) antagonism - Counterscreen GloSensor control cell line. Further: nearly all actives have a fitted effect of over 70% in size. Particulars: HEK293 GloSensor cGMP, SNP-stimulated, luminescence; series mostly up to 57.6 µM; activity change, negative = inhibition: at the top concentration. As for the experimental part:
cGMP production was measured using a circular permutated firefly luciferase (FLuc) enzyme functionally linked to the cGMP binding domain of human phosphodiesterase 5 (GloSensor technology pGS-40F, (Fan, F. et al. 2008). The cGMP-sensor was expressed in human embryonic kidney 293 (HEK-293) cells and FLuc activity was measured after stimulation with the NO-donor sodium nitroprusside (SNP). SNP activates the endogenously expressed soluble guanylyl cyclase (GC) producing cGMP which then binds to the GloSensor resulting in FLuc activation, the enzymatic activity of which can be measured as bioluminescence with addition of luciferin substrate. F. Fan, B. F. Binkowski, B. L. Butler, P. F. Stecha, M. K. Lewis, K. V. Wood, Novel genetically encoded biosensors using firefly luciferase. ACS Chem Biol 3, 346-351 (2008).
PROTOCOL TABLE (as described by Inglese J, Shamu CE and Guy RK. 2007) SEQUENCE No. (e.g., 1, 2, 3, etc.); PARAMETER (e.g., Cells, Incubation, Reagent, etc.); VALUE and DESCRIPTION. 1. Cells. Seed 1500 HEK293 cGMP-sensor cells per well in 4uL into Greiner 1536-well white/solid bottom high base, TC plates. 2. Incubation. Incubate plated cells at 37C in 5% CO2, 95% RH overnight. 3. Reagent. Add 1uL per well GloSensor reagent from Promega (2% final concentration) or CO2 independent media vehicle control to respective columns of Greiner 1536-well plates. 4. Incubation. Incubate plated cells at room temperature for 2 h, protect from light. 5. Compounds. Library compounds and DMSO vehicle control added at 23nL per well, transferred by Pin Tool. 6. Incubation. Incubate plated cells for 30 min. at room temperature, protect from light. 7. Detector. GloSensor baseline pre-read luminescence measured using CCD-based camera (Viewlux). 8. Compound. Add 1uL of sodium nitroprusside (SNP) to 50 uM final concentration to stimulate soluble guanylyl cyclase (GC) or CO2 independent media as vehicle control. 9. Incubation. Incubate treated cells at room temperature for 20 min., protect from light. 10. Detector. GloSensor post-SNP luminescence measured using CCD-based camera (Viewlux). NOTES (numbers refer to Sequence numbers above; values are from representative experiments) 1. HEK293 cells expressing GIP/pGS-40F were grown to 85-95% confluence (48-72 h) in T175 culture flasks (CO2 independent media supplemented with 10% FBS, 1% Pen/Strep antibiotics, and 1 ug/mL puromycin). Trypsinize and harvest cells from T175 culture flasks and filter through 40 um cell strainer. Cells counted with Invitrogen Countess (30,000,000 - 50,000,000 cells/flask). Cells diluted to a final concentration of 375 cells/uL in CO2 independent media and a Millipore multidrop used to dispense 1500 cells per well (4uL/well) into 13 1536-well Greiner White/Solid bottom, high base tissue-culture treated (TC) plates and one Aurora 1536-well Black/Clear bottom, low base, TC plate (for visual inspection of cell health throughout the duration of the assay). 2. Cells incubated for 24 h. at 37C in 95% RH incubator with metal lid having gas-exchange holes. 3. Prepare GloSensor Reagent (Promega): Reconstitute GloSensor luciferase substrate by adding 8.2mL Hepes buffer to 250mg substrate, mix well, protect from light and stored at -80C. Prepare a fresh 12% GloSensor solution in CO2 independent supplemented plating media (see above). Mix well and store at ambient temperature, protected from light. 1uL 12% GloSensor Luciferase Reagent added (2% final concentration) to respective columns of 13 x 1536-well Greiner plate with BioRaptr, 1uL CO2 independent plating media added to respective columns as vehicle control with BioRaptr. 4. Cells incubated for 2 h. at ambient temperature, protected from light with metal lid having gas-exchange holes. 5. 23nL of library compounds or DMSO vehicle control transferred to 13 Greiner white/solid bottom high base, TC plates in 11 interplate 1:3 titrations (see Yasgar, A. et al. 2008) with Pintool. 6. […]
Background: A counterscreen serves to expose hits that act by an unwanted route or on another target.
As to `COc1cc2c(cc1OCc1ccncc1)NC(=O)C21CCN(c2ncc(F)cn2)CC1`, the Potency was 44.4 µM (active). Same read-out and setting: then `COc1cc2c(cc1Oc1cccc(N(C)C)c1)NC(=O)C21CCN(c2cnccn2)CC1`, with 21.7 µM (active); and `COc1cc2c(cc1Oc1cccc(N(C)C)c1)NC(=O)C21CCN(Cc2ccccn2)CC1`, with 19.3 µM (active). Take `COc1cc2c(cc1Oc1cccc(N(C)C)c1)NC(=O)C21CCN(CCC(C)C)CC1`: the Potency was 31.4 µM (active). Regarding `CCC(CC)c1cc([C@H]2CN3CC[C@H]2C[C@@H]3CNC(=O)NCc2ccccc2)nc(-c2ccncc2)n1`, the “activity change, negative = inhibition” value was -5.58% (inactive). `CCC(CC)c1cc([C@H]2CN3CC[C@H]2C[C@@H]3CNS(=O)(=O)Cc2ccccc2)nc(-c2ccncc2)n1`: the “activity change, negative = inhibition” value was 2.91% (inactive). On the same count and under the same terms, then `CCC(CC)c1cc([C@H]2CN3CC[C@H]2C[C@@H]3CNS(=O)(=O)c2ccccc2C#N)nc(-c2ccncc2)n1`, with -6.91% (inactive).
